Whole data set: some 33,000 sequences, median “e-score” near -0.05, cut for the highest 2% near 0.38. The sample holds the highest values, similar sequences and a random draw of the others, so the mix is not that of the screen.

The test deals with T1, SIX1-Q177R homeodomain (human, UniProt Q15475 108-198, Q177R).
T1 sequence: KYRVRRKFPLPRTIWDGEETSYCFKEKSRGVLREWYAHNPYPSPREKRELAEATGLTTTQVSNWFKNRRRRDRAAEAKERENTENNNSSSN
In words: universal protein binding microarray; Universal all-10-mer PBM (8x60K, AMADID 030236), 300 nM GST-tagged protein, Alexa Fluor 488 anti-GST; buffer, salt, pH and temperature not stated (as in Berger); high values mean tight binding. Particulars: protein: ivt; tags: N-terminal GST; dsDNA, one strand shown. An outline of the steps:
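Duplicate protein binding microarrays (universal 'all 10-mer', 8×60K format) were incubated with GST-tagged homeodomains at 300 nM final concentration. Binding was quantified as 8-mer E-scores with the Universal PBM Analysis Suite.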
As to ACACGGCG, the binding signal was 0.359 ± 0.00453 E-score.

Consider GATCCACA, for which the binding signal stood at 0.157 ± 0.00291 E-score. To GGGTACCC belongs 0.234 ± 0.00584 E-score; to ATTTTACA, 0.19 ± 0.0629 E-score; to ACACTTTC, 0.354 ± 0.0256 E-score. The value for TGTACGAA was 0.157 ± 0.0609 E-score; that for ACCGGAGG was 0.183 ± 0.0608 E-score; that for ACCTCCCA was 0.191 ± 0.00743 E-score. The value for CGGCACCG was 0.239 ± 0.0344 E-score; that for CACGGCTA was 0.182 ± 0.0377 E-score.

As to TAACACTA, the binding signal amounted to 0.384 ± 0.0373 E-score. To ACCCGTGC belongs 0.1616 ± 0.000424 E-score. Take GTATGGTA: the binding signal is 0.159 ± 0.00206 E-score. The value for ATGGTATC was 0.3344 ± 0.0022 E-score; that for ACCATACA was 0.3199 ± 0.00166 E-score; that for GAATACCC was 0.159 ± 0.00629 E-score.

ACTGATAC: the binding signal worked out at 0.295 ± 0.00533 E-score.

With CTACACAC, the binding signal was 0.297 ± 0.0318 E-score.

On to ATACCTCC, for which the binding signal worked out at 0.231 ± 0.0309 E-score. To GACTCCTA belongs 0.2147 ± 0.000728 E-score; to GAGTGTCC, 0.406 ± 0.00513 E-score. The value for CGGTGTAG was 0.487 E-score. To CACTACAA belongs 0.236 ± 0.0147 E-score; to ATATACAC, 0.409 ± 0.0246 E-score; to GAACACTA, 0.356 ± 0.0123 E-score. As to GGGTAATA, the binding signal turned out to be 0.264 ± 0.00387 E-score. The value for ACACTACC was 0.421 ± 0.00623 E-score. To ACACCTTA belongs 0.456 ± 0.00729 E-score; to ACACAAAT, 0.167 ± 0.0837 E-score; to GTATCGAA, 0.199 ± 0.0103 E-score.

For AGGGATCC, the binding signal came out at 0.212 ± 0.0252 E-score. The value for CCCACCCG was 0.194 ± 0.0228 E-score; that for GGGGGTCA was 0.313 ± 0.0364 E-score; that for AATCTACA was 0.22 ± 0.0213 E-score. The value for AGTACCCA was 0.175 ± 0.0132 E-score; that for AACCCGTG was 0.23 ± 0.00447 E-score.

Consider CTGAACCC, for which the binding signal amounted to 0.187 ± 0.0441 E-score. The value for CACTACAG was 0.196 ± 0.0315 E-score; that for CACTCGAC was 0.211 ± 0.00795 E-score. For the sequence GGTATACA, the binding signal was found to be 0.269 ± 0.00593 E-score.

With GACACCAC, the binding signal is 0.489 ± 0.00507 E-score. To CACGCATC belongs 0.168 ± 0.00731 E-score. As to AAAACACC, the binding signal worked out at 0.437 ± 0.0129 E-score. Turning to ACTACACA, the binding signal was 0.265 ± 0.0483 E-score. The value for ACTGCCCG was 0.219 ± 0.00643 E-score; that for CACCCATA was 0.301 ± 0.0276 E-score; that for ACACACCA was 0.415 ± 0.0235 E-score. The value for ACCCACCA was 0.2 ± 0.00308 E-score. To CTCCCGGC belongs 0.152 ± 0.0261 E-score.

For CGGGGGTC, the binding signal came to 0.314 ± 0.0405 E-score. For the sequence ACTGGATC, the binding signal is 0.155 ± 0.0197 E-score. In the case of CACCCACA, the binding signal was 0.365 ± 0.00539 E-score. To ACACAATC belongs 0.178 ± 0.0434 E-score; to ATCCACAC, 0.297 ± 0.0245 E-score. The value for CACACACG was 0.248 ± 0.0453 E-score; that for CACTTACG was 0.206 ± 0.0274 E-score.

As to ATACACCC, the binding signal is 0.46 ± 0.00688 E-score. The value for ACACTGCA was 0.385 ± 0.00749 E-score; that for AGGACACC was 0.4835 ± 0.000969 E-score.

As for GCGTACAC, the binding signal was 0.4123 ± 0.00366 E-score. As for GTGTCATA, the binding signal was 0.458 ± 0.00496 E-score. The value for GTGTCGGA was 0.454 ± 0.0132 E-score; that for CGTGTGAC was 0.304 ± 0.0135 E-score; that for GCGGAGTA was 0.241 ± 0.0385 E-score. The value for CGTACACA was 0.268 ± 0.0421 E-score. For GTTTAAAC, the binding signal was determined as 0.3445 ± 0.00099 E-score. The value for ATTACTCC was 0.287 ± 0.0213 E-score; that for ACACAGTG was 0.259 ± 0.0202 E-score. To CGTGTGCA belongs 0.202 ± 0.0212 E-score; to CTTTTACA, 0.17 ± 0.0837 E-score; to CGGGATCA, 0.269 ± 0.00773 E-score. To CACGGGGA belongs 0.199 ± 0.0103 E-score; to CACCATAC, 0.3492 ± 0.0017 E-score. As to ACCCTAAG, the binding signal turned out to be 0.1853 ± 0.00154 E-score. As to GGTATCAC, the binding signal came to 0.3993 ± 0.00177 E-score. Turning to GGGGTAGA, the binding signal was 0.194 ± 0.0142 E-score. To CCCACACC belongs 0.39 ± 0.0401 E-score; to GGTATCTA, 0.216 ± 0.0361 E-score. The value for GGGGTCCA was 0.268 ± 0.0349 E-score; that for ACCGGAGT was 0.25 ± 0.0191 E-score. To CTTTGCAC belongs 0.16 ± 0.0373 E-score; to GTGTACGA, 0.43943 ± 0.000382 E-score.

Regarding ACACGCGC, the binding signal was 0.363 ± 0.0139 E-score. Take AGGTGACA: the binding signal came out at 0.251 ± 0.0589 E-score. ACACGTGG: the binding signal turned out to be 0.32 ± 0.00325 E-score. To CACACGCA belongs 0.32 ± 0.022 E-score.

For the origin of these results see PMC10668032, “Altered binding affinity of SIX1-Q177R correlates with enhanced WNT5A and WNT pathway effector expression in Wilms tumor”.
